# Results as given in article PMC7862700, “An all-to-all approach to the identification of sequence-specific readers for epigenetic DNA modifications on cytosine”.
# Key:
# Assay in all cases: DAPPL (digital affinity profiling via proximity ligation, sequencing); 10 mM Tris-HCl pH 7.5, 50 mM NaCl, 1 mM DTT, 4% glycerol, room temperature, 30 min; GST-TFs on glutathione beads, 16-mer random dsDNA library, 0.1% formaldehyde crosslink after washing; high values mean tight binding
# [1] = molecular target: T1, FEV (Homo sapiens, UniProt Q99581 1-238); settings: protein: recombinant; tags: N-terminal GST; dsDNA, one strand shown
# T1 sequence: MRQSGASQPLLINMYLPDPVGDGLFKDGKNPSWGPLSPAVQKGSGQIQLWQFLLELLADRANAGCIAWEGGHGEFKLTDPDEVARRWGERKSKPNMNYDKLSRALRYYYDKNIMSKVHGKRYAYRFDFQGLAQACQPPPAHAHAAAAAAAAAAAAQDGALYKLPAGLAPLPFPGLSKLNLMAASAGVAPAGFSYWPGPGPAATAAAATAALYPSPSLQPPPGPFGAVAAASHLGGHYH
# Summary of the method: (§1)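 Pools were built from human transcription factors expressed in yeast as GST fusions, captured on glutathione beads and DNA-barcoded, along with a tag-only sample. Incubation with 200 nmole of a 16-mer random double-stranded DNA library lasted 30 min at room temperature in Tris/NaCl/DTT/glycerol buffer, and was followed by washing, 0.1% formaldehyde crosslinking, proximity ligation, PCR amplification and Illumina NextSeq500 sequencing. Binding signal is the quotient of each hexamer's read frequency for a factor and its frequency for the tag-only sample.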
# [2] = molecular target: ETV5 (Homo sapiens, UniProt P41161 1-510); settings: protein: recombinant; tags: N-terminal GST; dsDNA, one strand shown
# Summary of the method: as §1
# [3] = molecular target: HSF1 (Homo sapiens, UniProt Q00613 1-529); settings: protein: recombinant; tags: N-terminal GST; chain copies: 3; dsDNA, one strand shown
# Summary of the method: as §1
# [4] = molecular target: T2, SPIC (Homo sapiens, UniProt Q8N5J4 1-248); settings: protein: recombinant; tags: N-terminal GST; dsDNA, one strand shown
# T2 sequence: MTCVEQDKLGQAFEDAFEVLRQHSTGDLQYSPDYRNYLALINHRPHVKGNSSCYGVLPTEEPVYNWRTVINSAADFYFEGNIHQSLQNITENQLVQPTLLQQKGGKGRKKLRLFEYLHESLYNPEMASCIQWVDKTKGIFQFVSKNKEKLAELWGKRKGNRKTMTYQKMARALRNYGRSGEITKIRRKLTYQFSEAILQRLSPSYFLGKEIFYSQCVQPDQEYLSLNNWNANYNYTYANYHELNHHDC
# Summary of the method: as §1
# [5] = molecular target: ELF4 (Homo sapiens, UniProt Q99607 1-663); settings: protein: recombinant; tags: N-terminal GST; dsDNA, one strand shown
# Summary of the method: as §1
# [6] = molecular target: T3, ELK4 (Homo sapiens, UniProt P28324-2 1-405); settings: protein: recombinant; tags: N-terminal GST; dsDNA, one strand shown
# T3 sequence: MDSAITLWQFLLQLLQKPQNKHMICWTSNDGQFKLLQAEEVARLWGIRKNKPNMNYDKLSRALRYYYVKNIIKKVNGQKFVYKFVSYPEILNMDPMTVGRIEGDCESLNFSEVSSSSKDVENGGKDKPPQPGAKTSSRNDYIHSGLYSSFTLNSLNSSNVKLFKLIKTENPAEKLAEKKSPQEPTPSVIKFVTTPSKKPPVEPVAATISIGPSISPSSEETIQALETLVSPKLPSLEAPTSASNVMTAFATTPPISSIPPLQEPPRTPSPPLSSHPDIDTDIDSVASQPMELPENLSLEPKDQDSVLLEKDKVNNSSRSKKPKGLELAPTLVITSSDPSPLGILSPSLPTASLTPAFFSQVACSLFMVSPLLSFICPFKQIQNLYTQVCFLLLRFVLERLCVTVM
# Summary of the method: as §1
# [7] = molecular target: T4, ETV2 (Homo sapiens, UniProt O00321 1-342); settings: protein: recombinant; tags: N-terminal GST; dsDNA, one strand shown
# T4 sequence: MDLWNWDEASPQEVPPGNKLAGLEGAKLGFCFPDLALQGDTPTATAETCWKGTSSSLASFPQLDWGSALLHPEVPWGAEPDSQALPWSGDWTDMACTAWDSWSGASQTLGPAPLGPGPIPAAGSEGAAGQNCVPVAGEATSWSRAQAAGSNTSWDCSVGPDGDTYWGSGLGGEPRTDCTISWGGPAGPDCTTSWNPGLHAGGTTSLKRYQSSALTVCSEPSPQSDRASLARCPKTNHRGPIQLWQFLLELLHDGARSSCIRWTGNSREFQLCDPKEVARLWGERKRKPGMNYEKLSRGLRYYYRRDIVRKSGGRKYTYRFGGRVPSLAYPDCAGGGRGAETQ
# Summary of the method: as §1
# [8] = molecular target: T5, ELF3 (Homo sapiens, UniProt P78545 1-371); settings: protein: recombinant; tags: N-terminal GST; dsDNA, one strand shown
# T5 sequence: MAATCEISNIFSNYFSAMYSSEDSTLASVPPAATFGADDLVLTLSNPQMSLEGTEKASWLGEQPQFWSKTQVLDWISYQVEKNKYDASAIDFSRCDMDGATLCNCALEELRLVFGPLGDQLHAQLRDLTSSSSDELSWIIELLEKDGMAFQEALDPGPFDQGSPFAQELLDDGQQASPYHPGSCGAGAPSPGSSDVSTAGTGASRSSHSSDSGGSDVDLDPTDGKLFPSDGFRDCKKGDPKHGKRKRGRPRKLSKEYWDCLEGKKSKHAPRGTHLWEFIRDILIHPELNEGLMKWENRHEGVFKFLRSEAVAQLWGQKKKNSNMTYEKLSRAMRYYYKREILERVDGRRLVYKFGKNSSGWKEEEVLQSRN
# Summary of the method: as §1
# [9] = molecular target: CRX (Homo sapiens, UniProt O43186 1-299); settings: protein: recombinant; tags: N-terminal GST; dsDNA, one strand shown
# Summary of the method: as §1
# [10] = molecular target: ETV1 (Homo sapiens, UniProt P50549 1-477); settings: protein: recombinant; tags: N-terminal GST; dsDNA, one strand shown
# Summary of the method: as §1
# [11] = molecular target: T6, ERF (Homo sapiens, UniProt P50548 1-548); settings: protein: recombinant; tags: N-terminal GST; dsDNA, one strand shown
# T6 sequence: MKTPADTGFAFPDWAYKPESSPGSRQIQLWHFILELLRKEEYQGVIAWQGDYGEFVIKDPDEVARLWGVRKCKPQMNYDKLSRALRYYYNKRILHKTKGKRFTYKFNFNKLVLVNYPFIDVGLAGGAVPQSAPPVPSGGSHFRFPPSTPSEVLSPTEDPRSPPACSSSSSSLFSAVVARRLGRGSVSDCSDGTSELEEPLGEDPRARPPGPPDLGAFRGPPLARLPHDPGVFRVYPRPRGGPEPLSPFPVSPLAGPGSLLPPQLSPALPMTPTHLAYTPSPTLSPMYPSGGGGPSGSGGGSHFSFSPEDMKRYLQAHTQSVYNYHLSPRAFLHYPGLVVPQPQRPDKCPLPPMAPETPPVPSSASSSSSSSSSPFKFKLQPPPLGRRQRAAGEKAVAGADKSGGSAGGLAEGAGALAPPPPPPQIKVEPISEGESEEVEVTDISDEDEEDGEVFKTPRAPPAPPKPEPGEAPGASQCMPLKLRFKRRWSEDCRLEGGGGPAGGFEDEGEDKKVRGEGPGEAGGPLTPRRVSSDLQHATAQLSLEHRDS
# Summary of the method: as §1
# [12] = molecular target: T7, ETV3L (Homo sapiens, UniProt Q6ZN32 1-361); settings: protein: recombinant; tags: N-terminal GST; dsDNA, one strand shown
# T7 sequence: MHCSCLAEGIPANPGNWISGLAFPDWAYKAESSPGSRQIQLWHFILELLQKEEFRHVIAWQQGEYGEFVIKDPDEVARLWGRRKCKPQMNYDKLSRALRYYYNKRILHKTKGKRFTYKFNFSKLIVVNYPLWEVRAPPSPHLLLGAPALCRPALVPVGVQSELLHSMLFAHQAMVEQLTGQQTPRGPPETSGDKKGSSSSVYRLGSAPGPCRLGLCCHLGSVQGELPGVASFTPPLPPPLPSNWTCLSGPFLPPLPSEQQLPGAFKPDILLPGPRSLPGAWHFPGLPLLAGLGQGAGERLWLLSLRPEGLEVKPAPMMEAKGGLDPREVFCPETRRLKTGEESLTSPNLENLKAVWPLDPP
# Summary of the method: as §1
# [13] = molecular target: T8, ETS2 (Homo sapiens, UniProt P15036 1-469); settings: protein: recombinant; tags: N-terminal GST; dsDNA, one strand shown
# T8 sequence: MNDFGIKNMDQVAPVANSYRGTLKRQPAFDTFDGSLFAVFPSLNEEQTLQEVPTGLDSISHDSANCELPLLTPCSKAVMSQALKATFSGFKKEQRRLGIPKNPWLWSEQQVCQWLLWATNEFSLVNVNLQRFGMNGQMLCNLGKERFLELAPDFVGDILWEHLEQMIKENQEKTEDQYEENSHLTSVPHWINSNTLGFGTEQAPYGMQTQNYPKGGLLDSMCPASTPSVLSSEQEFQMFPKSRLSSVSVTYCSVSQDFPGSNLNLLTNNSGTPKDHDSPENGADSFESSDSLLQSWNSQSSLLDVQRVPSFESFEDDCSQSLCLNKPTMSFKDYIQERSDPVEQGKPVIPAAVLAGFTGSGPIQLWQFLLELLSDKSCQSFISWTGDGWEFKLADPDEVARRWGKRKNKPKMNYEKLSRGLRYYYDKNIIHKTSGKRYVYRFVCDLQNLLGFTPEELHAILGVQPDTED
# Summary of the method: as §1
# [14] = molecular target: T9, SPDEF (Homo sapiens, UniProt O95238 1-335); settings: protein: recombinant; tags: N-terminal GST; dsDNA, one strand shown
# T9 sequence: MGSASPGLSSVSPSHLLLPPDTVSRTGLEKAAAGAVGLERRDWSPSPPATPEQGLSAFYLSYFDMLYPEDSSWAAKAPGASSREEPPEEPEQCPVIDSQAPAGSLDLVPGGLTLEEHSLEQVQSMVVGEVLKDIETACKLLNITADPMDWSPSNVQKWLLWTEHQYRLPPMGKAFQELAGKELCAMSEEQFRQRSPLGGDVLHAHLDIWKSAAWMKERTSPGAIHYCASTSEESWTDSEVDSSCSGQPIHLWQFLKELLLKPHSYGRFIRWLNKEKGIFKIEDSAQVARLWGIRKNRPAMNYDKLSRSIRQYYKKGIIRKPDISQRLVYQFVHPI
# Summary of the method: as §1
# [15] = molecular target: T10, ETV7 (Homo sapiens, UniProt Q9Y603 1-341); settings: protein: recombinant; tags: N-terminal GST; dsDNA, one strand shown
# T10 sequence: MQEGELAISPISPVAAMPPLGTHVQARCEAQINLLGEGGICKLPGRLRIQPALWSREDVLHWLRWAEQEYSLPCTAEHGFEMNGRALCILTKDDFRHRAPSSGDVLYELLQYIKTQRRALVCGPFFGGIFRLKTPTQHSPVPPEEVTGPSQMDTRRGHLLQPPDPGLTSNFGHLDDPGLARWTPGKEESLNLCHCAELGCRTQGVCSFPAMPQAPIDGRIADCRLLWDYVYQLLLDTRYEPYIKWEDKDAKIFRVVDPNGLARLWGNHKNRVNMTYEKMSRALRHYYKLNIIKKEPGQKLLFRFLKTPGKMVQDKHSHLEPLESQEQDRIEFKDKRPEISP
# Summary of the method: as §1
# [16] = molecular target: T11, ELF5 (Homo sapiens, UniProt Q9UKW6-2 1-255); settings: protein: recombinant; tags: N-terminal GST; dsDNA, one strand shown
# T11 sequence: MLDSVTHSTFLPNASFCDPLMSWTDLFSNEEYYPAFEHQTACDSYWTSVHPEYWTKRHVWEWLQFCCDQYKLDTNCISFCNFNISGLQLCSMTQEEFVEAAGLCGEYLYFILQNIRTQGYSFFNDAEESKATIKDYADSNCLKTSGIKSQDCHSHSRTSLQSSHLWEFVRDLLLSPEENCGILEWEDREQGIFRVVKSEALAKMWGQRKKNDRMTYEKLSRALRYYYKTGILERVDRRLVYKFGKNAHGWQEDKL
# Summary of the method: as §1
# [17] = molecular target: T12, ETV3 (Homo sapiens, UniProt P41162-2 1-143); settings: protein: recombinant; tags: N-terminal GST; dsDNA, one strand shown
# T12 sequence: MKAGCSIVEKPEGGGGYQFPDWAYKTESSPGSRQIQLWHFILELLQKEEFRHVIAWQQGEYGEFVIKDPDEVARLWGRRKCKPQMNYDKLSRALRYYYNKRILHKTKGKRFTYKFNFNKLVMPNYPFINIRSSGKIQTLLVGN
# Summary of the method: as §1
# [18] = molecular target: ETV6 (Homo sapiens, UniProt P41212 1-452); settings: protein: recombinant; tags: N-terminal GST; dsDNA, one strand shown
# Summary of the method: as §1
# Chain of ETV1 (P50549 whole entry): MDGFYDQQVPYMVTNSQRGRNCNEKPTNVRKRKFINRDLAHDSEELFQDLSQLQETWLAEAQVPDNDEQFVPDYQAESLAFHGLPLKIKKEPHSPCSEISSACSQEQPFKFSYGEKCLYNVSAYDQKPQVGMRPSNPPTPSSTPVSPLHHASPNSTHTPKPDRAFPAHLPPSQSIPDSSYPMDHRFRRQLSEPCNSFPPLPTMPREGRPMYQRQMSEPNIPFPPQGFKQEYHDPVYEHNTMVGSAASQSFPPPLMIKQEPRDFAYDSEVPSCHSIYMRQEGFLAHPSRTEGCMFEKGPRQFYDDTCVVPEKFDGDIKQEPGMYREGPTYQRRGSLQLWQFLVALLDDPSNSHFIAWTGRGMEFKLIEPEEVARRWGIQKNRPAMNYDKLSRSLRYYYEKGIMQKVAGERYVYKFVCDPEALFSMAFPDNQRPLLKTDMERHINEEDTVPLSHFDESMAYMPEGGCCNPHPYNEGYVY
# Chain of HSF1 (Q00613 whole entry): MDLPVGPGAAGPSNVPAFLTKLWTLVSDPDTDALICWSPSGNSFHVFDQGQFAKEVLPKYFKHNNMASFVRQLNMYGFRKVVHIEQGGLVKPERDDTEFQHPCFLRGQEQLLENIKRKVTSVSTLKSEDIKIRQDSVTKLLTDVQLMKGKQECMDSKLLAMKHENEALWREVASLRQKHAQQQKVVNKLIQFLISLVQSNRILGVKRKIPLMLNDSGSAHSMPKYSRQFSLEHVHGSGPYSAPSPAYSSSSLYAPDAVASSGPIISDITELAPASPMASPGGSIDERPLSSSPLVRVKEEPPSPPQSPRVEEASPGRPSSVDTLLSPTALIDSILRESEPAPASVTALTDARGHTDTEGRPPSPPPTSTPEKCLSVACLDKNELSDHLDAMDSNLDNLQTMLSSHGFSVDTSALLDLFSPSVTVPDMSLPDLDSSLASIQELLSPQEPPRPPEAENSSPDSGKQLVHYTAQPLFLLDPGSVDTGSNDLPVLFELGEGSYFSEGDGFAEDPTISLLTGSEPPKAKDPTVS
# Chain of ETV5 (P41161 whole entry): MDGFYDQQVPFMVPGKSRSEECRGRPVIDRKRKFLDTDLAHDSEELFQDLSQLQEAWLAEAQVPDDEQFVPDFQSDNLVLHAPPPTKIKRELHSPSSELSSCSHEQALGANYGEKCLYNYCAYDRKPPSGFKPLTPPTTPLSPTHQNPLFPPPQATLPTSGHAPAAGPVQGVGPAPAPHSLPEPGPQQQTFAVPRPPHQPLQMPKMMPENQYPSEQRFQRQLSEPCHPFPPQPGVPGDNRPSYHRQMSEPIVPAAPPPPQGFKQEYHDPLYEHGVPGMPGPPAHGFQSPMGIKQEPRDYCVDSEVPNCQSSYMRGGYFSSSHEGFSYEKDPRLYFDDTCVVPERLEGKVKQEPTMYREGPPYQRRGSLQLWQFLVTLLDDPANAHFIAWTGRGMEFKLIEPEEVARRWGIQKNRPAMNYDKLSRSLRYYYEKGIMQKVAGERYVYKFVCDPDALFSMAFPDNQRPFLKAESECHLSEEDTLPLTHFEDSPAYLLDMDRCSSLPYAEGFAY
# Chain of ETV6 (P41212 whole entry): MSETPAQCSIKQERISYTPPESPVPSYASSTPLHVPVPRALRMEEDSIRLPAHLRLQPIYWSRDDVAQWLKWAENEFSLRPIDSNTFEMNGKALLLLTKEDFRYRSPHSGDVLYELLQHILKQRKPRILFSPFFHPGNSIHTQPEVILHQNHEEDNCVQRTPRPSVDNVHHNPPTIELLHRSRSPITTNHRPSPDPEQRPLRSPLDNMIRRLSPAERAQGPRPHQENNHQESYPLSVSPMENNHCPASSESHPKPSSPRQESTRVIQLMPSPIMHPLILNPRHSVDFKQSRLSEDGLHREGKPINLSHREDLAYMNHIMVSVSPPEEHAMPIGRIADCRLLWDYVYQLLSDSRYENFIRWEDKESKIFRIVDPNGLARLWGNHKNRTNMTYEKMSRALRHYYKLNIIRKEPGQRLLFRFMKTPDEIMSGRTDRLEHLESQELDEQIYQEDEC
# Chain of ELF4 (Q99607 whole entry): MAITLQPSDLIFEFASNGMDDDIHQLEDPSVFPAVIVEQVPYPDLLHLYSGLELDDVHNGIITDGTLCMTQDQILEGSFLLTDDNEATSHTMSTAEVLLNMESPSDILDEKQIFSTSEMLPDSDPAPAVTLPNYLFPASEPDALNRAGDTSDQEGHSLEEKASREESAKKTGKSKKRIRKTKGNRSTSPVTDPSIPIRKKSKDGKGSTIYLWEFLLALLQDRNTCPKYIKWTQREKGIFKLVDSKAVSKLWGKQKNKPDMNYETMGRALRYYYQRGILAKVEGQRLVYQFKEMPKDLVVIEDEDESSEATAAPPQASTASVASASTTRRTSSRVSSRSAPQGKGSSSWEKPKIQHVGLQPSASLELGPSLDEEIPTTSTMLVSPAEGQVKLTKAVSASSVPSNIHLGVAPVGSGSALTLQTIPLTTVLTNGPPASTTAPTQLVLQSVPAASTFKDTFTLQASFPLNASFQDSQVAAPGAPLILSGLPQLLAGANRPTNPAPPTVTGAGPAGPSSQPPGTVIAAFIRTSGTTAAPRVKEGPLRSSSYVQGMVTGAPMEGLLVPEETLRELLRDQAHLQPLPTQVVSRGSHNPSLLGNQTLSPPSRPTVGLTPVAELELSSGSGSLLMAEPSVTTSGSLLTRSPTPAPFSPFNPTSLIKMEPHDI
# Chain of CRX (O43186 whole entry): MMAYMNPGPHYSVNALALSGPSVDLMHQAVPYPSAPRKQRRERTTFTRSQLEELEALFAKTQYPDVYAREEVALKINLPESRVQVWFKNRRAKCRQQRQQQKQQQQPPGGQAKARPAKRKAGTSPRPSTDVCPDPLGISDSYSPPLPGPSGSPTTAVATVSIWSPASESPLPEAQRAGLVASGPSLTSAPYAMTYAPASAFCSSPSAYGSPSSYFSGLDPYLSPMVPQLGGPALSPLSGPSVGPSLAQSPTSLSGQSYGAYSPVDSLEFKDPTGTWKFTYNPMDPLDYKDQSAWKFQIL
sequence,measurement,setting,value
CTTGCG,binding signal,[1],"1.32 fold enrichment (6-mer frequency, TF over GST control)"
same,binding signal,[2],"1.36 fold enrichment (6-mer frequency, TF over GST control)"
same,binding signal,[3],"1.26 fold enrichment (6-mer frequency, TF over GST control)"
same,binding signal,[4],"1.3 fold enrichment (6-mer frequency, TF over GST control)"
same,binding signal,[5],"1.27 fold enrichment (6-mer frequency, TF over GST control)"
same,binding signal,[6],"1.51 fold enrichment (6-mer frequency, TF over GST control)"
same,binding signal,[7],"1.29 fold enrichment (6-mer frequency, TF over GST control)"
same,binding signal,[8],"1.46 fold enrichment (6-mer frequency, TF over GST control)"
same,binding signal,[9],"1.13 fold enrichment (6-mer frequency, TF over GST control)"
same,binding signal,[10],"1.41 fold enrichment (6-mer frequency, TF over GST control)"
same,binding signal,[11],"1.41 fold enrichment (6-mer frequency, TF over GST control)"
same,binding signal,[12],"1.39 fold enrichment (6-mer frequency, TF over GST control)"
same,binding signal,[13],"1.28 fold enrichment (6-mer frequency, TF over GST control)"
same,binding signal,[14],"1.25 fold enrichment (6-mer frequency, TF over GST control)"
same,binding signal,[15],"1.3 fold enrichment (6-mer frequency, TF over GST control)"
same,binding signal,[16],"1.28 fold enrichment (6-mer frequency, TF over GST control)"
same,binding signal,[17],"1.42 fold enrichment (6-mer frequency, TF over GST control)"
same,binding signal,[18],"1.37 fold enrichment (6-mer frequency, TF over GST control)"
